From publication PMC5540273 (PLoS ONE, 2017) come the findings set out here.

Among the test systems are MAP3K3; MAP3K4; MAP4K2; MAP4K3; MAP4K4; MAP4K5; MAPKAPK2; MAPKAPK5; MARK1; MARK2; MARK3; MARK4; MAST1; MELK.
What all share (settings): concentration: 1 μM, replicates: in singlicate; n = 1
The subject of the next test is T1, MEK1.
T1 construct: gene MAP2K1

In a further test the test system is T2, MEK2.
T2 construct: gene MAP2K2

A further test deals with T3, MEK3.
T3 construct: gene MAP2K3

In a further test the test system is T4, MEK4.
T4 construct: gene MAP2K4

In the next test the test system is T5, MEK5.
T5 construct: gene MAP2K5

The next test has as its system T6, MEK6.
T6 construct: gene MAP2K6
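Also: KINOMEscan kinase panel screen.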

As to `FC(F)(F)c1cc(Nc2nccc(-c3c(-c4ccc(Cl)cc4)nn4ncccc34)n2)ccc1Cl` [GW829351], the “%Inh” value in the test on MAP3K3, in the test with MAP3K4, with MAP4K2, in the test with MAP4K3, in the test on MAP4K4 and with MAP4K5 was 0% throughout. Moreover, the “%Inh” value in the test with MAPKAPK2 is recorded as 0%; in the test on MAPKAPK5, 0%; with MARK1, 0%; in the test with MARK2, 0%; with MARK3, 0%; in the test with MARK4 it was 17%. Also, the “%Inh” value was 20% in the test on MAST1; 6% in the test with MEK1; 21% with MEK2; 0% in the test on MEK3; 0% with MEK4; 1% in the test with MEK5. Besides, the “%Inh” value in the test with MEK6 and with MELK was 0% in each case.
As to `O=C(c1ccc(-c2cc(-c3c[nH]nc3-c3ccccn3)ccn2)cc1)N1CCCC1` [GW792479], the “%Inh” value in the test with MAP3K3 is 11%; in the test on MAP3K4 it was 25%; with MAP4K2, 0%; in the test on MAP4K3, 0%; with MAP4K4, 5%; in the test on MAP4K5, 0%. The “%Inh” value was determined as 0% with MAPKAPK2; 0% with MAPKAPK5; 0% in the test on MARK1; 4% in the test on MARK2; 0% with MARK3; 15% with MARK4. The “%Inh” value is 12% in the test on MAST1; 14% with MEK1; 30% in the test on MEK2; 20% with MEK3; 0% with MEK4; 30% in the test on MEK5. Also, the “%Inh” value in the test on MEK6 and in the test on MELK was 0% each time.
As for `Cl.c1ccc(Cn2ccc3cc(Nc4ncnc5ccccc45)ccc32)cc1` [GW275568], the “%Inh” value in the test with MAP3K3 was 0%; with MAP3K4, 5%; with MAP4K2, 0%; in the test with MAP4K3 it was 1%; with MAP4K4 it was 4%; with MAP4K5, 3%. Also, the “%Inh” value is given as 7% with MAPKAPK2; 0% in the test on MAPKAPK5; 17% in the test on MARK1; 28% in the test on MARK2; 1% with MARK3; 30% with MARK4. The “%Inh” value in the test on MAST1 was 0%; with MEK1, 14%; in the test with MEK2, 6%; in the test on MEK3 it was 11%; with MEK4 it was 19%; with MEK5, 84%. Also, the figures for the “%Inh” value in the test with MEK6 and with MELK were 5% and 9%, respectively.
For the compound `CC(=O)Nc1n[nH]c2ncc(-c3ccccc3)cc12` [SB-548492], the “%Inh” value is listed as 37% in the test with MAP3K3; 11% in the test on MAP3K4; 25% in the test with MAP4K2; 0% with MAP4K3; 0% in the test on MAP4K4; 4% with MAP4K5. Moreover, the “%Inh” value is listed as 5% with MAPKAPK2; 8% in the test on MAPKAPK5; 11% in the test on MARK1; 5% with MARK2; 0% with MARK3; 8% in the test with MARK4. Also, the “%Inh” value in the test with MAST1 is 42%; in the test on MEK1, 23%; with MEK2, 35%; in the test with MEK3, 19%; with MEK4, 21%; in the test on MEK5 it was 87%. For the same compound, the “%Inh” value came to 0% in the test on MEK6 and 21% with MELK.
As for `Nc1nc(-c2ccc3c(N)n[nH]c3c2)cc(N2CCCCC2)n1` [GSK2228768], the “%Inh” value was determined as 0% with MAP3K3; 2% with MAP3K4; 0% in the test on MAP4K2; 0% with MAP4K3; 0% in the test on MAP4K4; 0% in the test on MAP4K5. In addition, the “%Inh” value in the test on MAPKAPK2 was 3%; in the test with MAPKAPK5, 0%; in the test with MARK1, 0%; with MARK2, 0%; in the test with MARK3 it was 0%; in the test on MARK4 it was 0%. The “%Inh” value is reported as 0% with MAST1; 0% in the test with MEK1; 0% in the test on MEK2; 2% in the test with MEK3; 0% in the test on MEK4; 8% in the test with MEK5. Besides, the “%Inh” value in the test on MEK6 and in the test on MELK was 0% each time.
In the case of `Fc1cccc(COc2ccc(Nc3ncnc4cc[nH]c34)cc2Cl)c1`, the “%Inh” value in the test with MAP3K3 is recorded as 0%; in the test on MAP3K4, 4%; with MAP4K2, 0%; in the test on MAP4K3, 0%; with MAP4K4, 21%; in the test on MAP4K5, 7%. The “%Inh” value in the test with MAPKAPK2 is 4%; in the test on MAPKAPK5, 26%; with MARK1, 0%; in the test with MARK2, 36%; in the test with MARK3, 9%; in the test on MARK4, 0%. Besides, the “%Inh” value in the test on MAST1 is reported as 65%; with MEK1, 12%; in the test with MEK2 it was 21%; with MEK3 it was 18%; in the test with MEK4, 20%; in the test on MEK5 it was 47%. The figures for the “%Inh” value in the test on MEK6 and in the test on MELK were 0% and 6%, respectively.
Turning to `Cn1cc(-c2ccc3c(c2)CCN3C(=O)Cc2cccc(C(F)(F)F)c2)c2c(N)ncnc21` [GSK2606414], the “%Inh” value was 0% in the test on MAP3K3; 12% with MAP3K4; 0% with MAP4K2; 0% with MAP4K3; 10% in the test on MAP4K4; 10% with MAP4K5. In addition, the “%Inh” value in the test on MAPKAPK2 worked out at 100%; in the test with MAPKAPK5 it was 0%; with MARK1, 6%; in the test on MARK2, 0%; in the test on MARK3, 0%; in the test with MARK4, 7%. For the same compound, the “%Inh” value amounted to 0% in the test on MAST1; 0% in the test with MEK1; 0% with MEK2; 0% with MEK3; 22% in the test with MEK4; 6% in the test on MEK5. Moreover, the “%Inh” value with MEK6 came out at 0%; in the test on MELK it was 8%.
